This passage reports Potency results from PubChem BioAssay (NCATS).

Holding throughout (assay): qHTS profiling for inhibitors of Plasmodium falciparum proliferation (AID 504749); also: nearly all actives have a fitted effect of over 60% in size
Common to all, as to settings: P. falciparum in erythrocytes, SYBR Green DNA, 72 h; series mostly up to 28.7 µM

Assay [1] deals with CP185. In short, it runs like this:
(§1)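 Parasite proliferation within erythrocytes, 72 h exposure. Endpoint: SYBR Green I fluorescence after overnight lysis at room temperature. Controls: 0.29 uM artemisinin, DMSO.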

Assay [2] relates to CP191. Summed up:
as §1

Assay [3] deals with CP192. Summed up:
as §1

Assay [4] relates to CP194. In short, it runs like this:
as §1

Assay [5] has as its system CP201. In short, it runs like this:
as §1

Assay [6] relates to CP203. In short, it runs like this: as §1
The subject of assay [7] is CP211. Summed up:
as §1

The subject of assay [8] is CP215. Summed up:
as §1

In assay [9] the test system is CP217. Summed up:
as §1

Assay [10] deals with CP237. In short, it runs like this:
as §1

The test system of assay [11] is CP238. Summed up: as §1
Assay [12] concerns CP247. In short, it runs like this:
as §1

The subject of assay [13] is CP250. Summed up:
as §1

Assay [14] relates to CP252. In short, it runs like this: as §1
The test system of assay [15] is CP256. In short, it runs like this: as §1
For assay [16], the system named is CP260. Summed up: as §1
Assay [17] concerns CP262. In short, it runs like this: as §1
The test system of assay [18] is CP265. In short, it runs like this:
as §1

Assay [19] deals with CP266. Summed up: as §1
Assay [20] concerns CP268. In short, it runs like this:
as §1

Inconclusive results are not listed. The source made the active and inactive calls. Calls follow the shape of the dose curve; as a rule, active = well fitted inhibition curve with a large enough effect; inconclusive = small, poorly fitted or top-dose-only effect; inactive = flat fitted curve, though single readings scatter.
Potency is read from the fitted curve at half-maximal effect.

With `CCCCCCCC(=O)O`, the Potency result in assay [1], in assay [2], in assay [3], in [4], in [5] and in assay [6] was “inactive” throughout. Besides, the Potency entry in [7], in assay [8], in assay [9], in [10], in [11] and in assay [12] was “inactive” throughout. Moreover, the Potency result in assay [13], in [14], in assay [15], in assay [16], in assay [17] and in assay [18] was “inactive” each time. Besides, the Potency result in assay [19] and in assay [20] was “inactive” throughout.

Regarding `CCOc1ccc(N=Nc2ccc(N)cc2N)cc1`, the Potency entry in assay [1], in assay [2], in assay [3], in [4], in [5] and in assay [6] was “inactive” each time. For the same compound, the Potency result in assay [7], in assay [8], in [9], in [10], in assay [11] and in assay [13] was “inactive” in each case. Also, the Potency entry in [14], in assay [15], in assay [16], in assay [17], in assay [18] and in [19] was “inactive” throughout. For the same compound, the Potency result in [20] was “inactive”.

Take `CO[C@H]1C[C@@H]2CC[C@@H](C)[C@@](O)(O2)C(=O)C(=O)N2CCCC[C@H]2C(=O)O[C@H]([C@H](C)C[C@@H]2CC[C@@H](OCCO)[C@H](OC)C2)CC(=O)[C@H](C)/C=C(\C)[C@@H](O)[C@@H](OC)C(=O)[C@H](C)C[C@H](C)/C=C/C=C/C=C/1C`: the Potency in assay [1] was 3.16 µM (active); in [2], 1.12 µM (active); in assay [3], 4.78 µM (active); in [4] it was 1.69 µM (active); in assay [5], 6.01 µM (active); in assay [6] it was 1.9 µM (active). In addition, the Potency was 4.26 µM (active) in [7]; 1.69 µM (active) in assay [8]; 1 µM (active) in assay [9]; 2 µM (active) in assay [10]; 2.82 µM (active) in [11]; 1.26 µM (active) in assay [12]. In addition, the Potency was 3.16 µM (active) in [13]; 1.26 µM (active) in assay [14]; 3.55 µM (active) in [15]; 2 µM (active) in assay [16]; 3.01 µM (active) in assay [17]; 1.12 µM (active) in assay [18]. Besides, the Potency was 6.01 µM (active) in [19] and 4.26 µM (active) in [20].

On to `COC(=O)[C@H]1[C@H]2C[C@@H]3c4[nH]c5ccccc5c4CCN3C[C@H]2C[C@@H](OC(=O)c2cc(OC)c(OC)c(OC)c2)[C@@H]1OC`, for which the Potency in assay [1] was 0.398 µM (active); in [2] it was 0.398 µM (active); in assay [3] it was 0.338 µM (active); in [4], 0.536 µM (active); in [5] it was 0.849 µM (active); in assay [6], 0.536 µM (active). Further, the Potency in assay [7] is 0.601 µM (active); in assay [8], 0.757 µM (active); in assay [9], 0.355 µM (active); in assay [10], 0.126 µM (active); in assay [11], 0.355 µM (active); in [12] it was 0.398 µM (active). The Potency in assay [13] was 0.447 µM (active); in assay [14], 0.398 µM (active); in [15], 0.398 µM (active); in [16] it was 0.282 µM (active); in assay [17], 1.2 µM (active); in [18] it was 0.398 µM (active). For the same compound, the Potency is 1.07 µM (active) in assay [19] and 0.601 µM (active) in assay [20].

In the case of `Cc1cc(C(=O)NNCc2ccccc2)no1`, the Potency result in assay [1], in assay [2], in assay [3], in assay [4], in assay [5] and in assay [6] was “inactive” in each case. In addition, the Potency entry in [7], in assay [8], in assay [9], in assay [10], in assay [11] and in [12] was “inactive” in each case. Further, the Potency entry in [13], in assay [14], in assay [15], in assay [16], in [17] and in [18] was “inactive” in each case. Also, the Potency result in assay [19] and in assay [20] was “inactive” throughout.

As for `O=C(O)CN(CCN(CC(=O)O)CC(=O)O)CC(=O)O`, the Potency result in assay [1], in assay [2], in assay [3], in assay [4], in [5] and in [6] was “inactive” throughout. Further, the Potency result in assay [7], in [9], in [10], in assay [11], in assay [12] and in assay [13] was “inactive” throughout. Moreover, the Potency entry in [14], in assay [15], in assay [16], in assay [17], in [18] and in assay [19] was “inactive” each time. Moreover, the Potency entry in [20] is “inactive”.

As to `O=C(O)c1cc(=O)c2c3nc4ccccc4oc-3cc(=O)c2[nH]1`, the Potency result in [1], in assay [2], in assay [3], in assay [4], in assay [5] and in assay [6] was “inactive” in each case. The Potency result in [7], in [8], in assay [9], in assay [11], in assay [12] and in assay [13] was “inactive” in each case. Moreover, the Potency entry in [14], in assay [15], in assay [18], in [19] and in [20] was “inactive” in each case. For the same compound, the values for the Potency in assay [10] and in assay [16] were 2.82 µM (active) and 12.6 µM (active), respectively.

In the case of `COC(C(=O)C(O)C(C)O)C1Cc2cc3cc(OC4CC(OC5CC(O)C(O)C(C)O5)C(O)C(C)O4)c(C)c(O)c3c(O)c2C(=O)C1OC1CC(OC2CC(OC3CC(C)(O)C(O)C(C)O3)C(O)C(C)O2)C(O)C(C)O1` (stereo not given), the Potency in [1] is 0.251 µM (active); in assay [2] it was 0.224 µM (active); in [3], 3.01 µM (active); in [4] it was 3.01 µM (active); in [5], 2.69 µM (active); in assay [6], 3.01 µM (active). In addition, the Potency in assay [7] is 2.69 µM (active); in assay [8], 2.39 µM (active); in assay [9], 0.282 µM (active); in [10], 0.1 µM (active); in [11], 0.251 µM (active); in assay [13] it was 0.251 µM (active). Also, the Potency in [14] was 0.251 µM (active); in assay [15] it was 0.316 µM (active); in assay [16] it was 0.126 µM (active); in [17] it was 2.13 µM (active); in assay [18], 0.355 µM (active); in assay [19], 2.13 µM (active). Moreover, the Potency in [20] is 1.69 µM (active).

With `CCOC(C)=O`, the Potency entry in [1], in [2], in assay [3], in [4], in [5] and in assay [6] was “inactive” in each case. Moreover, the Potency entry in [7], in [8], in [9], in assay [10], in assay [11] and in assay [12] was “inactive” each time. Besides, the Potency result in assay [13], in assay [14], in [15], in assay [16], in [17] and in assay [18] was “inactive” in each case. The Potency result in assay [19] and in assay [20] was “inactive” each time.

As for `Cc1c(C)c2c(c(C)c1O)CC[C@@](C)(CCC[C@@H](C)CCC[C@@H](C)CCCC(C)C)O2`, the Potency result in assay [1], in [2], in assay [3], in assay [4], in [5] and in assay [6] was “inactive” in each case. For the same compound, the Potency result in assay [7], in assay [8], in assay [9], in assay [10], in assay [11] and in assay [12] was “inactive” in each case. In addition, the Potency entry in assay [13], in [14], in assay [15], in assay [16], in assay [17] and in assay [18] was “inactive” in each case. In addition, the Potency entry in assay [19] and in [20] was “inactive” in each case.

Take `CC1(C)C(C=C(Cl)Cl)C1C(=O)OCc1cccc(Oc2ccccc2)c1` (stereo not given): the Potency entry in assay [1], in assay [2], in assay [3], in assay [4], in [5] and in assay [7] was “inactive” throughout. For the same compound, the Potency result in assay [8], in assay [9], in [10], in assay [11], in [12] and in [13] was “inactive” in each case. Also, the Potency result in assay [14], in [15], in assay [16], in assay [17], in assay [18] and in assay [19] was “inactive” throughout. Further, in assay [20], the Potency result was “inactive”.

Turning to `C[C@@H]1CCC2[C@@H](C)[C@@H](O)O[C@@H]3O[C@@]4(C)CC[C@@H]1[C@@]23OO4` (stereo not given in full), the Potency in assay [1] is 0.0025 µM (active); in [2], 0.0032 µM (active); in assay [3], 0.0043 µM (active); in assay [4], 0.006 µM (active); in [5] it was 0.0107 µM (active); in [6], 0.0034 µM (active). Also, the Potency is 0.0054 µM (active) in [7]; 0.0048 µM (active) in assay [8]; 0.0028 µM (active) in assay [9]; 0.0016 µM (active) in assay [10]; 0.0022 µM (active) in [11]; 0.0032 µM (active) in assay [12]. Further, the Potency in assay [13] was 0.0028 µM (active); in [14], 0.0025 µM (active); in assay [15] it was 0.0022 µM (active); in assay [16], 0.0013 µM (active); in assay [17] it was 0.006 µM (active); in assay [18], 0.0009 µM (active). Moreover, the Potency was 0.0076 µM (active) in assay [19] and 0.0038 µM (active) in assay [20].
